# Where a name gives a salt, the structure may show the parent alone. ± gives the standard deviation of the averaged measurements.
# Tested on: E. coli TESEC Mtb DapB
# Experiment: growth (OD600 after 10 h); higher = more growth (less inhibition)
# Settings: arabinose induction (level): High; compound 0.1 mM; raw OD600 reference: median of DMSO wells […], cell-free background 0.041
# Experimental: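 TESEC E. coli strains in which the native enzyme is deleted and replaced by arabinose-inducible Mtb Asd, DapB, CysH or TrpD, each grown in its selective medium. Strains were screened against the Prestwick library at 0.1 mM and 1% DMSO in 384-well format at low and high arabinose induction. Growth is read as OD600 after 10 h in triplicate.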
row,SMILES,growth
1,COc1cc(C(=O)NS(=O)(=O)c2ccccc2C)ccc1Cc1cn(C)c2ccc(NC(=O)OC3CCCC3)cc12 [Zafirlukast],0.179 ± 0.018
2,NNc1nncc2ccccc12 [Hydralazine hydrochloride],0.19 ± 0.0027
3,"Nc1c2c(nc3ccccc13)CCCC2O (racemic) [Hydroxytacrine maleate (R,S)]",0.203 ± 0.018
4,CCN(CC)CCOC(=O)C1(C2CCCCC2)CCCCC1 [Dicyclomine hydrochloride],0.144 ± 0.0069
5,O=C(Oc1cccc2cccnc12)c1ccccc1 [Benzoxiquine],0.182 ± 0.018
6,O=C1CC2(CCCC2)CC(=O)N1CCCCN1CCN(c2ncccn2)CC1 [Buspirone hydrochloride],0.1852 ± 0.0015
7,CCN(CC)C(=O)C1(c2ccccc2)CC1CN (stereo not given) [Milnacipran hydrochloride],0.203 ± 0.016
8,CCN(CC)CC#CCOC(=O)C(O)(c1ccccc1)C1CCCCC1 (stereo not given) [Oxybutynin chloride],0.159 ± 0.0078
9,C[C@]12C=CC(=O)C=C1CC[C@H]1[C@@H]3C[C@@H](O)[C@](O)(C(=O)CO)[C@@]3(C)C[C@H](O)[C@@]12F [Triamcinolone],0.191 ± 0.014
10,O=C(CCCCC(=O)Nc1c(I)cc(I)c(C(=O)O)c1I)Nc1c(I)cc(I)c(C(=O)O)c1I [Iodipamide],0.213 ± 0.0095
11,CCN(CCO)CCCC(C)Nc1ccnc2cc(Cl)ccc12 (stereo not given) [Hydroxychloroquine sulfate],0.198 ± 0.0048
12,Cc1ccsc1/C=C/C1=NCCCN1C [Morantel tartrate],0.205 ± 0.038
13,Cc1noc(NS(=O)(=O)c2ccc(N)cc2)c1C [Sulfisoxazole],0.19 ± 0.0067
14,C=CCOc1ccccc1OCC(O)CNC(C)C (stereo not given) [Oxprenolol hydrochloride],0.204 ± 0.0052
15,CCOc1ccc2c(c1)C(C)=CC(C)(C)N2 [Ethoxyquin],0.196 ± 0.0042
16,CC1Cc2ccccc2N1NC(=O)c1ccc(Cl)c(S(N)(=O)=O)c1 (stereo not given) [Indapamide],0.208 ± 0.016
17,CCC(=O)OCC(=O)[C@@]1(OC(=O)CC)[C@H](C)C[C@H]2[C@H]3[C@H]([C@@H](O)C[C@@]21C)[C@@]1(C)C=CC(=O)C=C1C[C@H]3Cl [Alclometasone dipropionate],0.198 ± 0.0033
18,Cc1scc2c1N(C(=O)CN1CCN(C)CC1)c1ccccc1NC2=O [Telenzepine dihydrochloride],0.1919 ± 0.0014
19,O=C1CC[C@@H](C(=O)N2CSC[C@H]2C(=O)O)N1 [Pidotimod],0.191 ± 0.013
20,CCC1NC(=O)c2cc(S(N)(=O)=O)c(Cl)cc2N1 (stereo not given) [Quinethazone],0.212 ± 0.021

row,SMILES,growth
1,CN1CCCN(C(c2ccccc2)c2ccc(Cl)cc2)CC1 (stereo not given) [Homochlorcyclizine dihydrochloride],0.169 ± 0.0068
2,C1N2CN3CN1CN(C2)C3 [Methenamine],0.204 ± 0.0098
3,CC(C)(O/N=C(\C(=O)N[C@@H]1C(=O)N2C(C(=O)[O-])=C(C[n+]3ccccc3)CS[C@H]12)c1csc(N)n1)C(=O)O [Ceftazidime pentahydrate],0.167 ± 0.072
4,CC(C(O)c1ccc(O)cc1)N1CCC(Cc2ccccc2)CC1 (stereo not given) [Ifenprodil tartrate],0.1878 ± 0.00062
5,CCN(CC)CCNC(=O)c1ccc(N)cc1 [Procainamide hydrochloride],0.192 ± 0.015
6,CC[C@H]1OC(=O)[C@H](C)[C@@H](O[C@H]2C[C@@](C)(OC)[C@@H](O)[C@H](C)O2)[C@H](C)[C@@H](O[C@@H]2O[C@H](C)C[C@H](N(C)C)[C@H]2O)[C@](C)(O)C[C@@H](C)CN(C)[C@H](C)[C@@H](O)[C@]1(C)O [Azithromycin],0.1 ± 0.088
7,"OC(CCN1CCCCC1)(c1ccccc1)C1CCCCC1 (stereo not given) [Trihexyphenidyl-D,L Hydrochloride]",0.179 ± 0.016
8,CN1C(C(=O)Nc2ccccn2)=C(O)c2ccccc2S1(=O)=O [Piroxicam],0.181 ± 0.015
9,c1ccc(CN(CC2=NCCN2)c2ccccc2)cc1 [Antazoline hydrochloride],0.185 ± 0.01
10,CCCc1nc2c(C)cc(-c3nc4ccccc4n3C)cc2n1Cc1ccc(-c2ccccc2C(=O)O)cc1 [Telmisartan],0.273 ± 0.0084
11,Nc1nc(F)nc2c1ncn2[C@@H]1O[C@H](CO)[C@@H](O)[C@@H]1O [Fludarabine],0.168 ± 0.014
12,CN1CCOC(c2ccccc2)c2ccccc2C1 (stereo not given) [Nefopam hydrochloride],0.186 ± 0.006
13,NCCCC(O)(P(=O)(O)O)P(=O)(O)O [Alendronate sodium],0.214 ± 0.022
14,Clc1ccccc1C(c1ccccc1)(c1ccccc1)n1ccnc1 [Clotrimazole],0.0469 ± 0.0008
15,"O=C1c2cccc(O)c2C(=O)c2c(O)cccc21 [1,8-Dihydroxyanthraquinone]",0.189 ± 0.0068
16,CC(N/C(=N\C#N)Nc1ccncc1)C(C)(C)C (stereo not given) [Pinacidil],0.19 ± 0.012
17,COc1ccc2c(c1)c(CC(=O)OCC(=O)O)c(C)n2C(=O)c1ccc(Cl)cc1 [Acemetacin],0.152 ± 0.0045
18,O=C(O)c1ccccc1C(=O)Nc1ccc(S(=O)(=O)Nc2nccs2)cc1 [Phthalylsulfathiazole],0.212 ± 0.016
19,c1ccc2c(c1)CCCC2C1=NCCN1 (stereo not given) [Tetrahydrozoline hydrochloride],0.203 ± 0.018
20,Cc1nnc(NS(=O)(=O)c2ccc(N)cc2)s1 [Sulfamethizole],0.189 ± 0.0042

# — the supplement of paper PMC9262897, “Low-cost anti-mycobacterial drug discovery using engineered E. coli” (Nature Communications, 2022)
